According to ChEMBL document CHEMBL4513216, “Probing the Open Global Health Chemical Diversity Library for Multistage-Active Starting Points for Next-Generation Antimalarials” (ACS Infect Dis, 2020):
The whole screen tested about 69,000 compounds, of which about 8,600 (12%) showed an effect of 50% or more. The sample holds strong results, similar compounds and a random draw of the others, so the mix is not that of the screen.

What follows are molecules tested on Plasmodium berghei (assay: Screen against P. berghei liver stage (PbLuc), transformed with Luciferase, at 10uM). Conditions: tested at 10 uM.
Assay type: functional, HepG2

SMILES | INHIBITION [%]
CCOC(=O)c1cnn(-c2cc(C)ccn2)c1N | -104
CC(=O)N1CCC(c2nnc3ccc(C(=O)NC(C)C)cn23)C1 (centres undefined) | 42.6
CC(C)c1cc(C(=O)N2CCc3ccccc3C2C(=O)O)n(C)n1 (centres undefined) | 66.3
c1ccc(CN2CCCC3(CCN(Cc4cccs4)C3)C2)nc1 (centres undefined) | 21.1
c1csc(CN2CCc3ncnc(C4CCOC4)c3CC2)n1 (centres undefined) | 31.4
CC(=O)Nc1ccc(C(=O)N(C)Cc2ccc(F)cc2F)s1 | 56
Cc1ncc(CN2CCOC(c3ccc(-c4ccccc4F)cn3)C2)s1 (centres undefined) | 95.3
CN1CCCC1c1cncc(C(=O)NCC2CC2)n1 (centres undefined) | -80
CCOc1ccccc1C1CCCN1 (centres undefined) | 15.8
CC(=O)N1C[C@H](NC(=O)c2cscn2)[C@@H]2OCCC[C@@H]21 | 42.6
Cc1nc(CN2CCN(C(=O)c3ccc(=O)n(C)c3)CC2)cs1 | -15.9
Cc1ccc(C(=O)NCc2ccnc(N3CCN(C)CC3)c2)cn1 | 38.9
CCC(CC)C(=O)N(C)CC(=O)Nc1ccc(Br)cn1 | 21.5
COC(=O)c1ccc(NC(C)c2ccc3c(c2)CC(=O)N3)nn1 (centres undefined) | -4.12
CS(=O)(=O)N1C[C@@H](C(=O)Nc2cnccn2)C[C@H]2OCC[C@H]21 | 39.3
CCc1nc(NCCc2c(C)nn(CC)c2C)c2cnn(C)c2n1 | 65.7
O=c1cnc2ccccc2n1CCCn1cccn1 | 44.5
Cn1ccnc(Nc2ccc3c(c2)CCN3C(=O)c2ccoc2)c1=O | -21.6
CNC(=O)NC(=O)C(C)N1CCC(c2c[nH]c3ccc(OC)cc23)CC1 (centres undefined) | 61.5
Cc1ccoc1C(=O)N1CC[C@H]2C[C@H](c3nnc(C4CC4)o3)O[C@@H]2C1 | 54.8
CC(C)c1nnc2n1CCN(CC(=O)N1CCc3ccccc3C1)C2 | 46.5
O=C(c1cc(C2CC2)[nH]n1)N1CCN(Cc2ccc(Cl)cc2)CC1 | 74.7
CCOCC1CN(C(=O)c2ccncc2)Cc2nn(C)cc21 (centres undefined) | -46.9

SMILES | INHIBITION [%]
O=C(c1ccc(Cl)o1)N1CCCN(Cc2cscn2)CC1 | 50.4
CN(C)c1cncc(C2CCCN(c3cnccn3)C2)n1 (centres undefined) | 17.77
CCN(CC)C(CNC(=O)c1ccc(-n2cncn2)cc1)c1ccsc1 (centres undefined) | -2.46
CN(Cc1ccco1)[C@@H]1CN(Cc2cnn(C)c2)[C@@H]2CCCO[C@H]12 | 38.1
CC(C)c1cc(C(=O)N2CCOC3(CCCC3)C2)no1 | 50.4
Cc1cccc(CNC[C@H]2Cn3cc(-c4ccccc4)nc3CO2)n1 | -23.2
CCc1nc(CN(C)C2CCN(Cc3nnc(C4CCC4)o3)C2)no1 (centres undefined) | 21.5
CN(Cc1cccc(OC(F)(F)F)c1)C(=O)c1ccncc1F | 39.4
Cc1cc(C)n(C2CCCN(C(=O)c3cn4cccnc4n3)C2)n1 (centres undefined) | 31.9
Nc1nc2c(c(NC(Cn3cccn3)c3ccccc3)n1)CCNCC2 (centres undefined) | 75.5
COCC(O)CN(C)C(=O)NCc1ccc(S(C)(=O)=O)cc1 (centres undefined) | 29.4
Cn1c(=O)oc2cc(S(=O)(=O)N3CCCCC3)c(Cl)cc21 | 30
CC(NC(=O)NCCn1ccnc1)c1ccc2c(c1)OCCO2 (centres undefined) | 31.8
COc1ccc(C2=NOC(C(=O)N3CCCc4ccccc43)C2)cc1 (centres undefined) | -20.6
O=C(Nc1cccnc1)C1CCN(c2cc(-n3ccnc3)ncn2)CC1 | 31.3
Cc1cc(C)c(CNC(=O)NCC2Cc3ccccc32)c(=O)[nH]1 (centres undefined) | 0.342
NC1(CN2CCOCC2)CCCCC1 | 8.12
CC(C)NC(=O)[C@]12COC[C@H]1CN(Cc1cnn(C)c1)C2 | -1.36
Cc1ccc(NC2(C(=O)N3CCn4cncc4C3)CCCCC2)cc1C | 42.1
O=C(O)C1CCCN1c1nc(-c2ccc(Cl)c(Cl)c2)cc(C(F)(F)F)n1 (centres undefined) | 80.5
CC(C)N1CCC(C(=O)N2CCC(c3ccc(F)cc3)C2)CC1 (centres undefined) | 73
CC(NCc1cccc(Cl)c1)c1ccc(OCC(=O)NC2CC2)cc1 (centres undefined) | 13.3
COc1cc(N2CC[C@@H]3O[C@@H](C(=O)NC(C)C)C[C@@H]32)ncn1 | -4.32

SMILES | INHIBITION [%]
Cc1noc(C(C)Nc2ccc(N3CCOCC3)cc2C)n1 (centres undefined) | 23.1
COCc1ccc(CNCc2c(C)nn(C)c2N(C)C)cc1 | 33.7
CN1C2(CCN(Cc3ccc(F)cc3)C2)c2ccccc2S1(=O)=O (centres undefined) | 16.9
CCNc1cc2c(nn1)CCN(C(=O)c1ccc(-n3cccn3)nc1)C2 | -5.26
Cn1cccc1C(=O)N1CCO[C@@H]2CN(Cc3ccco3)C[C@@H]2C1 | 15.8
O=C(NCC1CC1)c1ccc(NC(=O)c2ccco2)cc1 | -64.3
CNC(=O)C1(c2cnccn2)CCCN1C(=O)c1ccc(F)cc1 (centres undefined) | 3.91
CCCNCc1ccc(-c2ccnc3[nH]ccc23)cc1 | 78.8
Cc1nc(C(C)C)sc1C(=O)NS(=O)(=O)c1ccc(C#N)cc1 | 39.5
COc1ccc2ccccc2c1CNCC1CCS(=O)(=O)C1 (centres undefined) | 46.4
CC1N(c2cnn(C)c2)C(=O)COC12CCN(c1ccccn1)CC2 (centres undefined) | 39.5
Cc1ccc(C)c(-n2ncc(NC(=O)NC3(C)CCOC3)c2C)c1 (centres undefined) | 33.2
Cc1ncc2c(n1)CN(CCCc1ccccc1)CC2 | -21.8
N#CCCN(Cc1cccnc1)C(=O)c1ccc(OCC2CC2)cc1 | -92.2
CC(=O)N1CCC2(CCN(C(=O)c3ccc(C)c(C(F)(F)F)c3)CC2)C1 | 16.5
c1ccc(CN2CCN3C[C@H](Oc4cccnc4)C[C@H]3C2)nc1 | 41.2
Cc1cc(N(C)C)nc(C2(C)CCCN2CC(N)=O)n1 (centres undefined) | 18.8
COc1ccc(C(=O)N2CCN(c3cc(CCN)nc(C)n3)CC2)cc1 | 38.5
NC(=O)COc1cccc(CN2CCc3cncnc3C2)c1 | 11.2
COC1CCN(c2ccc(F)cc2CN(C)C(=O)c2cc[nH]n2)CC1 | -74.8
Cn1cccc1C1CCCN1Cc1noc(C(C)(C)C)n1 (centres undefined) | -40.5
O=C(c1nnn(-c2ccc(F)cc2)n1)N(CCO)Cc1ccccc1 | -137
COCC1CC2(CCN(c3ccccn3)CC2)CN1C(C)C (centres undefined) | 64.7
